# Source: PubChem (National Center for Advancing Translational Sciences (NCATS))
# TDP-43 rescue: inhibitors of TDP-43 toxicity in yeast. yeast TDP-43 toxicity rescue, BacTiter-Glo growth, 24 h. Potency, µM (doses to about 46.1 µM), actives largely listed as activators. 45,000 tested, 0.45% active. AID 1347073; active = well fitted activation curve with a large enough effect; note: 0% is about no effect; nearly all actives have a fitted effect of over 55% in size
#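 TDP-43-expressing yeast, pregrown in raffinose, seeded at OD600 0.02 in galactose medium with compound for 24 hr at 30 deg C. Growth read by BacTiter-Glo luminescence, so rescue of toxicity appears as activation.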
# An asterisk follows results filed as active; i = inactive. Shown is part of a subset that was picked to be rich in hits. Potency is the fitted concentration of half-maximal effect.
SMILES,TDP-43 rescue
O=C(Nc1ccc(C(=O)O)cc1)/C(=C\c1ccccc1)NC(=O)c1ccccc1,i
CCOC(=O)c1ccc(N2C(=O)CC(N3CCN(Cc4ccccc4)CC3)C2=O)cc1 (stereo not drawn),i
Cc1ccc(S(=O)(=O)N2CCC[C@H]2C(=O)NC2CCCCC2)cc1,i
CNc1cncc(-c2ccccc2NC(C)=O)n1,i
CCCC(=O)Nc1ccc(Cl)c(NC(=S)NC(=O)c2ccco2)c1,i
O=C(Nc1cccc(C(=O)O)c1)/C(=C\c1ccccc1)NC(=O)c1cccc2ccccc12,i
CC1CCN(C2CC(=O)N(c3ccccc3)C2=O)CC1 (stereo not drawn),i
O=C(O)c1ccc(S(=O)(=O)NCC2CCCCC2)cc1,i
CC(C)(CN1CCN(C(c2ccccc2)c2ccccc2)CC1)NS(=O)(=O)c1ccccc1,i
O=[N+]([O-])c1ccc(Oc2ccc(/C=N/O)cc2)nc1,i
COc1ccc(CNc2ncnc3c2[nH]c2cc(OC)c(OC)cc23)cc1,i
Cc1cnnn1-c1ccc([N+](=O)[O-])cc1,i
Cc1cc(C)cc(C(=O)Nc2nc3ccccc3[nH]2)c1,i
O=S(=O)(NCCC(c1ccc(F)cc1)c1ccco1)c1ccccc1 (stereo not drawn),18µM*
O/N=C/c1ccccc1Oc1ccc(Cl)cc1,18µM*
CC(C)(C)c1n[nH]c(=S)n(/N=C/c2cccs2)c1=O,i
Oc1ccc(/C=N/NC(=S)NCCN2CCOCC2)c(O)c1,i
O=[N+]([O-])c1ccccc1CNc1ccc(F)c(Cl)c1,16µM*
Clc1ccccc1-c1cnc2sc(NCc3ccc4c(c3)OCO4)nn12,5µM*
COc1cc(Cn2c3ccc(NC(=O)CC(C)C(F)(F)F)cc3c(=O)n2C)ccc1F (stereo not drawn),i
CCn1c(-c2cc(-c3ccc(C)cc3)nc3ccccc23)n[nH]c1=S,i
O=C(COC(=O)c1ccccc1Br)NC1CCCC1,i
CC(=O)c1cccc(NC(=O)COC(=O)C2=COCCO2)c1,i
N#C/C(=N\Nc1ccccc1F)c1nc(-c2ccccc2)cs1,i
C[n+]1cccc2c(Br)ccc([O-])c21,i
SMILES,TDP-43 rescue
CCCC(=O)Nc1cc(-c2nnc3c4ccccc4c(C)nn23)ccc1C,i
COC(=O)N/N=C/c1ccccc1OCCOc1ccc(OC)cc1,i
COCCC(=O)N1CCC(n2nccc2NC(=O)CCc2ccccc2)CC1,i
Cc1onc(-c2ccccc2Cl)c1C(=O)N1CCOC12CCCCC2,i
Cc1cccc(C)c1NC(=O)NN=C1CCCCC1,i
O=C(Nc1ccc(F)cc1)C(Cc1ccccc1)n1cccc1 (stereo not drawn),13µM*
O=C(O)c1cc(-c2ccc(/C=N/NC(=S)Nc3ccccc3)o2)ccc1Cl,i
COc1ccc(CC(=O)OCC(=O)N2CCCC(C)C2)cc1 (stereo not drawn),i
COc1cccc(/C=N/NC(=O)c2nc(-c3ccccc3)cc(-c3ccccc3)n2)c1O,13µM*
CCN(c1ccccc1)S(=O)(=O)c1ccc(Cl)c(NC(=O)CN(C)C2CCN(C)CC2)c1,i
CCc1nnc(NC(=O)CSc2nc(C)cs2)s1,i
CC(NC(=O)/C=C/c1ccc(Br)cc1)c1ccccc1 (stereo not drawn),i
O=C(COC(=O)c1ccc(Br)cc1)NCC1CCCO1 (stereo not drawn),i
C=CCN=c1scc(-c2ccc(F)cc2)n1/N=C/c1ccccn1,11µM*
O=C(NC1CCCCC1)C(c1ccccn1)N(C(=O)c1csnn1)c1ccccc1F (stereo not drawn),i
Cc1ccc(N=Cc2cc3c(cc2O)OC(N)=C(C#N)C3c2ccccc2)cc1 (stereo not drawn),i
O=C(COC(=O)c1ccc(S(=O)(=O)N2CCCCC2)cc1)NCc1ccccc1,i
Cc1ccc(Nc2c3c(nc4nncn24)CCC3)cc1,13µM*
O=C(Nc1nccs1)c1cc2c(s1)CCCCC2,7.1µM*
COC(=O)c1c(-c2cccs2)csc1NC(=O)COc1ccccc1,i
CN(CC(=O)NCc1ccc(F)cc1)S(=O)(=O)c1ccc(Br)s1,i
Cc1cc(NC(=O)c2cccc([N+](=O)[O-])c2)n(-c2ccccc2)n1,i
COc1ccc(C(=O)NC(=S)NNC(=O)c2c(-c3ccccc3)noc2C)cc1OC,13µM*
O=C(N/N=C\c1cccc([N+](=O)[O-])c1O)C1COc2ccccc2O1 (stereo not drawn),10µM*
COc1ccc(S(=O)(=O)N(CC(=O)NCc2cccnc2)c2ccc(C)cc2)cc1OC,i
SMILES,TDP-43 rescue
O=C(COC(=O)c1n[nH]c2ccccc12)Nc1ccccc1F,i
CC(O)(c1cccc(F)c1)c1nc(-c2cccc(F)c2)cs1 (stereo not drawn),i
Cc1ccc(SCCC(=O)N/N=C/c2ccccc2O)cc1,i
CN1/C(=C/C(=O)COC(=O)C2COc3ccccc3O2)C(C)(C)c2ccccc21 (stereo not drawn),i
CCCc1nnc2c(N(C)S(=O)(=O)c3ccc(C)cc3)nc3ccccc3n12,i
O=S(=O)(c1ccccc1)N(CC1CO1)c1cccc2ccccc12 (stereo not drawn),i
